Compound activity (PubChem)
Most compounds without a hit are left out; they make up all but 10% or so of the library.
ROMK mod: ROMK potassium channel modulators, primary screen, cell-based, thallium flux, MLSMR library; 2% of 130,000 active; Tet-inducible ROMK, thallium flux fluorescence; actives lie on both sides; B-score at 10 µM;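 active means signal ratio slope over the read window, or its plate-corrected B-score, at least 3 SD from the plate mean, either direction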;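 further: B-score of the F/F0 ratio slope over 7 to 12 s after thallium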
HCT116 PTEN-null: growth suppression of PTEN-null HCT116, primary screen, cell-based, CellTiter-Glo | HCT116 PTEN-null viability, 60 h; active compounds read low | viability, % at 10 µM | 1.2% of 140,000 active | AID 827, 2007;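 active means viability at or below a set limit, 4 SD under the median of all tested compounds, cut at about 3.7% in these data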;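 further: PTEN knockout HCT116 line with beta catenin targeted HCT116 as companion control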
Lmaj promast: Leishmania major promastigote growth inhibition, primary screen. Leishmania major promastigotes, resazurin fluorescence viability. inhibition, % at 10 µM. 9% of 200,000 active; in the data active means inhibition above about 50%;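 further: promastigotes grown with compound for 44 hours at 28 °C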
Insulin prom inh: inhibitors of insulin promoter-driven GFP, primary screen, imaging, TRM-6 cells (human fetal islet line), eGFP reporter, cell count | reporter expression induced with tamoxifen | inhibition, % at 2 µM | 0.9% of 130,000 active | AID 1273, 2008;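 active means inhibition above the mean plus 3 SD, with well images judged a real hit on visual review, cut at about 60% in these data, passing the limit was not always enough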
bCat KO growth: primary screen for growth suppressors in beta-catenin knockout HCT116 cells (colon tumor, human) | HCT116 beta-catenin knockout viability, CellTiter-Glo, 60 h; active compounds read low | 1.5% of 140,000 active | viability, % at 10 µM;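 active means viability at or under a set limit, the compound median less 4 SD, cut at about 6% in these data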;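 further: 0% = Hyamine 1622 control at 20 µM and 100% = untreated cell control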
p97 ATPase inh: inhibitors of human p97 ATPase, primary screen, biochemical | AID 1481, 2009 | Transitional endoplasmic reticulum ATPase (Homo sapiens), P55072 | inhibition, % at 8 µM | 0.42% of 220,000 active | recombinant p97 ATPase, Kinase-Glo ATP luminescence, 3 h; in the data active means inhibition above about 15%;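 further: 0% = DMSO vehicle and 100% = wells lacking enzyme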
Target sequence (P55072 whole entry, looked up): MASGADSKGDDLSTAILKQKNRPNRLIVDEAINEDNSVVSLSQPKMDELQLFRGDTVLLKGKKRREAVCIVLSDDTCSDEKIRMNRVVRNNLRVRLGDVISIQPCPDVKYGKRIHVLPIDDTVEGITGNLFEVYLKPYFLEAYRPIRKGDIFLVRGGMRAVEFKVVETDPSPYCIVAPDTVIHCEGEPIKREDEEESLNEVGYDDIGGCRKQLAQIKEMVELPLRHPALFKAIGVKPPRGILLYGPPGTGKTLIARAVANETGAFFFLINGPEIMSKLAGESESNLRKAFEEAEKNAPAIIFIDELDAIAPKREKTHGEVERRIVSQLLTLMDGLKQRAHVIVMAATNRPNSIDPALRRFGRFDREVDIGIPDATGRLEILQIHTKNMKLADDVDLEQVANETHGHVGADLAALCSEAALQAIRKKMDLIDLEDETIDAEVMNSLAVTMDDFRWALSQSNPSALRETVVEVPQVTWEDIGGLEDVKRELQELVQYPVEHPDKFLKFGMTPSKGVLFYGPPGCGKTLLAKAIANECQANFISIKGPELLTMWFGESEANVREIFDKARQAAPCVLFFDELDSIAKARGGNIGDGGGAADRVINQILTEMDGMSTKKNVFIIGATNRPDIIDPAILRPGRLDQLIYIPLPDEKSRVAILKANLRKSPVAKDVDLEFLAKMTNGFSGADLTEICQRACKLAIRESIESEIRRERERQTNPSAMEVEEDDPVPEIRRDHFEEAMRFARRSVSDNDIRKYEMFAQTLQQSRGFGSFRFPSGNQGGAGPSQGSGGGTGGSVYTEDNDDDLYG
Numbers without * were called inactive; x = no result given.

SMILES	ROMK mod	HCT116 PTEN-null	Lmaj promast	Insulin prom inh	bCat KO growth	p97 ATPase inh
COc1ccc(/C=C/C(=O)c2nc3ccccc3n2CC(=O)c2ccc(OC)cc2)cc1	0.0578	78.5	75.1*	x	91.7	3.4
CCC(C)(C)NC(=O)/C=C/c1cnc2ccccc2n1	x	102.7	51.9*	10.8	94.5	3.8
COc1ccc(/C=C/c2nc3cc(-c4ccccc4)ccc3o2)cc1O	x	29.6	87.2*	-1.5	54.0	0.0
Cc1ccc(NC(=O)CCl)cc1S(=O)(=O)N1CCCCCC1	-0.695	x	90.7*	0.0	x	4.7
CCCn1nnc(NC(=O)c2cccc(Cl)c2)n1	x	88.0	-3.9	32.4	98.4	1.1
CCc1nnc(NC(=O)C2c3ccccc3Oc3ccccc32)s1	x	65.1	-8.1	-20.7	59.8	-6.2
COc1ccc(CNc2ccc(Br)cc2)cc1	0.178	x	98.8*	28.6	x	4.2
O=C(Cn1c(C(F)(F)F)nc2ccccc21)N=Nc1c(O)[nH]c2ccc(Br)cc12	0.544	x	-5.8	30.0	x	0.0
COc1ccc(Nc2cc(C)c3ccccc3n2)cc1	-0.315	x	82.5*	x	x	2.0
CC(C)OCCCNC(=O)CNC(=O)c1ccc(Cl)c(Cl)c1	-1.48	x	-1.8	x	x	-6.2
O=C(Nc1ncn[nH]1)c1ccc([N+](=O)[O-])cc1[N+](=O)[O-]	x	102.2	-6.2	21.4	97.5	2.4
Cc1ccn2cc(CCNC(=O)COc3ccccc3)nc2c1	x	x	x	x	x	4.1
COc1ccc2[nH]cc(CCn3ccc(O)c(C/C=C/c4ccccc4)c3=O)c2c1	0.52	x	100.0*	x	x	3.3
CCN(CC)S(=O)(=O)c1ccc(NC(=S)NC(=O)C(C)C)cc1	-0.862	104.1	71.9*	-15.4	90.0	-4.0
COc1cccc(N(C(=O)CS(=O)CC(=O)Nc2ccc(F)cc2)C(C(=O)NC2CCCCC2)c2cccs2)c1 (stereo unspecified)	x	83.3	24.5	-37.9	81.8	-1.2
Cc1ccc(C2CN(C)C3(C(=O)Nc4ccccc43)C23COc2ccccc2C3=O)cc1 (stereo unspecified)	x	44.5	29.4	-20.0	57.1	10.0
CCN(CC)CCN(C(=O)Cn1nnc(-c2ccc(C)o2)n1)C(C(=O)NC(C)(C)C)c1cccs1 (stereo unspecified)	0.0377	x	-2.5	-21.9	x	-4.4
Cc1cc(C)cc(-n2c(N)c(C(=O)Nc3c(C)n(C)n(-c4ccccc4)c3=O)c3nc4ccccc4nc32)c1	x	17.1	76.5*	14.3	28.5	-4.8
COc1ccc(CC(=O)NCc2ccco2)cc1OC	1.19	93.5	-6.5	-45.7	86.8	-0.6
CC(OC(=O)Cc1coc2ccc3ccccc3c12)C(=O)NC(N)=O (stereo unspecified)	x	x	x	x	x	3.9
CC1CCc2c(nc3sc4c(c3c2N)CCCC4)C1 (stereo unspecified)	0.0313	58.0	97.4*	-142.9	61.3	3.6
COC(=O)C1=C(C)N(c2ccc(S(N)(=O)=O)cc2)C(=O)C1	x	92.5	-1.4	-492.9	92.7	-1.4
Cc1ccc(S(=O)(=O)N2CCCC(C(=O)Nc3ccc(C(=O)O)cc3)C2)cc1Cl (stereo unspecified)	0.908	x	0.0	x	x	6.0
COc1ccc2oc(=Nc3ccccc3)c(-c3nc4ccccc4[nH]3)cc2c1	x	11.2	13.7	x	30.9	3.2
O=C(Nc1ncc(Cc2ccccc2Cl)s1)C1=NCCN1	x	37.6	72.8*	-38.7	49.0	0.1
SMILES	ROMK mod	HCT116 PTEN-null	Lmaj promast	Insulin prom inh	bCat KO growth	p97 ATPase inh
Cc1ccnc(NS(=O)(=O)c2ccc(NC(=O)C(C)(C)C)cc2)n1	0.136	x	x	x	x	4.4
CN1CCc2c(sc(NC(=O)c3ccc(S(=O)(=O)N4CCc5ccccc54)cc3)c2C(N)=O)C1	0.809	x	x	x	x	14.7*
COc1ccc(C(=O)Nc2ccc(S(=O)(=O)N3CCCCC3C)cc2)c(OC)c1OC (stereo unspecified)	x	95.5	61.2*	x	98.5	-8.4
COc1ccc(N2CCN(C(=O)c3c(C)nn(-c4ccccc4)c3C)CC2)cc1	0.862	93.2	50.2*	-8.3	93.9	3.4
Cc1cc(N/N=C/c2ccc(Cl)cc2)nc(NCc2ccccc2)n1	x	31.1	94.0*	x	48.9	4.5
CCOc1ccccc1N(CC(=O)Nc1cc(OC)ccc1OC)S(C)(=O)=O	-0.222	92.6	84.5*	3.7	93.6	-1.4
COc1cccc(/C=N/NC(=O)c2cc3c(OC)c(OC)ccc3[nH]2)c1OC	0.0798	29.9	72.7*	0.0	32.3	4.3
O=C(N/N=C/c1ccc(O)cc1)c1cccc(C(F)(F)F)c1	-0.918	90.4	10.6	-33.3	92.2	-0.1
COc1ccccc1/C=C(/C(=O)OCC(=O)N(C)Cc1ccccc1)c1ccccc1	x	72.5	10.1	x	72.0	1.6
O=C(CN1CCN(c2ccccc2)CC1)Nc1cccc(C(F)(F)F)c1	x	105.2	-4.3	x	102.3	-8.4
CCCC(=O)Nc1ccc(C)c(O)c1	0.473	1.0*	-14.1	28.6	1.0*	2.9
CCOC(=O)CSc1nc(C)c2ccccc2n1	x	92.7	-0.1	78.6*	98.2	8.3
O=C(CNC(=O)c1ccccn1)N/N=C/c1ccc2c(c1)OCO2	0.708	x	63.0*	11.8	x	3.0
COc1ccccc1NC(=O)CC1COc2ccccc2O1 (stereo unspecified)	x	91.4	0.1	-2.8	86.1	2.1
CC(C)N(Cc1nc(-c2ccccc2)no1)C(=O)CN(C)S(=O)(=O)c1ccccc1	x	88.2	4.1	-7.0	89.4	-2.0
CCOC(=O)/C=C1\SCC(=O)N1CC(=O)NC(c1ccccc1)c1ccccc1	x	63.1	77.3*	-48.0	72.6	-0.2
CC(NC(=O)C1CC=CCC1C(=O)O)C1CC2CCC1C2 (stereo unspecified)	x	103.7	-5.5	-51.3	89.0	0.6
COCCN1C(=O)/C(=C/c2ccc(Oc3ccc([N+](=O)[O-])cn3)c(OC)c2)SC1=Nc1ccccc1	-0.186	81.5	100.3*	-31.2	71.6	-0.3
COc1cccc(-n2c(N)c(C(=O)Nc3c(C)n(C)n(-c4ccccc4)c3=O)c3nc4ccccc4nc32)c1	x	x	x	x	x	8.0
CCc1nnc(NC(=O)CSc2nc3cc4c(cc3cc2C)OCCO4)s1	x	84.1	-4.4	10.7	103.0	-1.2
O=C(N/N=C/c1ccccn1)c1ccc([N+](=O)[O-])cc1	-0.0121	x	55.0*	13.3	x	8.1
CCCNC(=O)CC(NS(=O)(=O)c1ccc(OC)cc1)c1ccco1 (stereo unspecified)	0.0672	x	-5.5	x	x	1.9
CN1/C(=C\C(=O)COC(=O)c2ccccc2O)C(C)(C)c2ccccc21	x	x	x	x	x	-3.6
CCc1c(-c2ccccc2)nc2sc3c(c2c1N)CCCC3	x	x	x	x	x	10.2
Cc1ccc2[nH]c(C)c(/C=N/Nc3nc4ccccc4s3)c2c1	x	1.1*	3.1	21.1	1.6*	9.9
CCSc1ncc(/C=N/Nc2ccccc2)n1C	x	80.7	15.0	-6.7	88.7	-0.3
CCCCCCCNC(=O)C1CC(=O)N(C)C(=Nc2ccc(OC)cc2)S1 (stereo unspecified)	x	77.6	-0.4	-70.0	90.9	-7.1
Cc1ccsc1C(=O)N1CCCC(CCC(=O)NCc2ccccc2F)C1 (stereo unspecified)	1.24	x	1.3	x	x	0.9
CCCCOc1cccc(NC(=O)CSc2nncn2C)c1	-0.447	100.7	9.4	-93.1	87.7	1.4
